# KB-3-1 cytotox = kills parental KB-3-1 adenocarcinoma cells; KB-3-1 viability, CellTiter-Glo ATP luminescence, 72 h; Potency, µM (doses to about 46.1 µM), actives largely listed as cytotoxic; 400,000 compounds, 1.4% hits; AID 1347075; note: nearly all actives have a fitted effect of over 60% in size
#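 72 h, 37 °C compound treatment of KB-3-1 parental cells; CellTiter-Glo added, 10 min, luminescence read. Data corrected against DMSO-only plates and normalized before curve fitting.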
# HT1080NT lethal = kills 2HG-producing HT-1080-NT fibrosarcoma cells; AID 686970; 360,000 compounds, 1.6% hits; HT-1080-NT fibrosarcoma viability, CellTiter-Glo ATP luminescence, 48 h; Potency, µM (series often up to 46.1 µM), actives largely listed as cytotoxic;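 note: NT is the 2HG producing partner of a matched IDH1 knockdown line; nearly all actives have a fitted effect of over 55% in size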
#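 Toxicity toward the 2HG-producing NT line was scored as %Activity, normalised to DMSO and no-cell wells, from CellTiter-Glo luminescence after 48 hours' treatment.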
# HT1080 IDH1KD tx = toxicity to HT-1080 IDH1 knockdown cells (counter line); HT-1080 IDH1 knockdown viability, ATP luminescence, 48 h; Potency, µM (doses to about 46.1 µM), most hits filed as cytotoxic; 360,000 compounds, 2% hits
#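 Knockdown cells (IDH1KD HT-1080) received compounds 2 h after plating at 750 cells/well and were kept 48 h at 37 °C in 5% FBS RPMI. A CellTiter-Glo luminescence read gave % activity for curve fitting.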
# KB-V1 MDR tox = kills drug-selected multidrug resistant KB-V1 cells. KB-V1 MDR cells viability, CellTiter-Glo, 72 h. Potency, µM (highest dose often 46.1 µM), actives largely listed as cytotoxic. 400,000 compounds, 3.4% hits; note: nearly all actives have a fitted effect of over 60% in size
#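 Luminescent ATP read-out (CellTiter-Glo, 10 min) measures survival of drug-selected KB-V1 MDR cells after 72 h, 37 degrees C compound exposure. Medium: phenol-red-free DMEM, 10% FBS. Values from fitted concentration-response curves.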
# MCF10A rerep = inducers of DNA re-replication in MCF 10A breast cells. MCF 10A DNA re-replication, Hoechst nuclear intensity, 48 h. Potency, µM (titrated, usually from 46.1 µM), usual class: activators. 350,000 compounds, 2.9% hits; note: nearly all actives have a fitted effect of over 50% in size
# SW480 rereplic = induces DNA re-replication in SW480 colon adenocarcinoma cells. SW480 DNA re-replication, Hoechst DNA content imaging, 48 h. Potency, µM (titrated, usually from 46.1 µM), hits mostly activators. 340,000 compounds, 1.8% hits. AID 624297; note: nearly all actives have a fitted effect of over 55% in size
#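 Cells (250 per well) received 23 nL compound or DMSO by pin tool and were kept 48 hr at 37 C, 5% CO2. Nuclei were then stained with Hoechst for 40 min and scanned for DNA content.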
# A number is an active result; i = inactive; ? = inconclusive; nt = no result shown; ! = not confirmed by another sample. A selection: hits, their analogues and other compounds. The true share with any hit is near 8%. Calls come from the whole dose curve; as a rule, active = well fitted curve in the direction sought with a large enough effect; inconclusive = small, poorly fitted or top-dose-only effect, or another doubt; inactive = no such curve, though single readings can be large; an effect the other way counts as inactive or inconclusive.
SMILES,KB-3-1 cytotox,HT1080NT lethal,HT1080 IDH1KD tx,KB-V1 MDR tox,MCF10A rerep,SW480 rereplic
O=C(N1CCCCCC1)N1CC1,i,i,i,i,i,i
COC1C(C)OC(OC2CC(C)(O)Cc3cc4c(c(O)c32)C(=O)c2c(O)cc3c(c2C4=O)OC2OC3(C)C(O)C(N(C)C)C2O)C(OC)C1(C)OC (configuration not stated),0.46µM,?,16µM,i,i,i
Cc1ccc(O)c(C(=O)c2cc(C(=O)NCc3ccccc3)c(=O)n(Cc3ccccc3)c2)c1,i,i,i,i,i,i
COc1ccc(-c2nc(CN3C(=O)CN=C(c4ccccc4)c4cc(Cl)ccc43)c(C)o2)cc1,i,nt,nt,?,nt,nt
S=C=S,nt,nt,nt,nt,i,i
COc1cc(/C=C(/C)[N+](=O)[O-])ccc1OCc1ccccc1Cl,?,8.2µM,5.8µM,?,3.7µM,3.3µM
Cc1nn(-c2ccccc2)c2c1P(=O)(O)/C(=C1\N(C)c3ccccc3C1(C)C)C=N2,i,i,i,i,12µM,i
CC(C)NCC(O)c1ccccc1Cl (configuration not stated),nt,nt,nt,nt,i,i
CC[C@@]1(O)C(=O)OCc2c1cc1n(c2=O)Cc2cc3ccccc3nc2-1,?,nt,nt,i,nt,nt
Cc1ccc(C)c(-c2nnc(NC(=O)C3=COCCO3)o2)c1,i,i,i,i,?,i
CC12CCC(=O)C=C1C=CC1C2CCC2(C)C(O)CCC12 (configuration not stated),8.2µM,i,i,2.1µM,i,i
CC(C)[C@@]1(NC(=O)[C@@H]2C=C3c4cccc5[nH]cc(c45)C[C@H]3N(C)C2)O[C@@]2(O)[C@@H]3CCCN3C(=O)[C@H](Cc3ccccc3)N2C1=O,nt,nt,nt,nt,i,?
COc1cc([C@@H]2c3cc4c(cc3[C@H](O)[C@H]3COC(=O)[C@H]23)OCO4)cc(OC)c1OC,0.1µM!,?,0.0065µM,0.26µM,0.021µM,0.023µM
Cc1ccc(NC(=O)C2C3CCCC2C3c2ccccc2)c(C)c1 (configuration not stated),i,i,i,i,?,i
Cc1cc(=O)oc2cc3c(cc12)CCCN3,i,i,i,i,7.3µM,?
CC(=O)OC1C(=O)OCC23CCC4(C)OC4C2OC2CC(OC(=O)C=CC=CC(=O)OCCC1C)C3(C)C21CO1 (configuration not stated),0.18µM,1.5µM,nt,0.37µM,i,?
CCN1/C(=C\C=C\C2=[N+](CC)c3ccccc3C2(C)C)C(C)(C)c2ccccc21,?,0.65µM,2.6µM,21µM,?,?
NC(=O)c1ccsc1NC(=O)COC(=O)Cc1ccccc1,i,i,i,i,i,i
COc1ccc2c3c1O[C@H]1[C@@H](O)C=C[C@H]4C(C2)NCCC341 (some centres not stated),nt,nt,nt,nt,i,i
Cc1oc(-c2ccc(Cl)cc2)nc1CN1C(=O)CN=C(c2ccccc2)c2cc(Cl)ccc21,i,nt,nt,i,nt,nt
O=P(O)(O)CN1CCNCCN(CP(=O)(O)O)CCNCC1,?,i,15µM,?,i,4.1µM
C[C@H]1COC(=O)[C@@H](Cc2ccc(F)cc2)CC/C=C/C[C@H](CC(=O)N(CCO)Cc2ccccc2)C(=O)N1,i,i,i,i,i,i
CCOC(=O)[C@]12Cc3ccccc3[C@H]1N(C)C(=O)c1cc(OC)ccc12,9.2µM,?,?,7.3µM,nt,nt
CC1CCN(C(=O)c2ncn(C)c2C(=O)N2CCC(C)CC2)CC1,i,i,i,i,i,i
CC12CCC(=O)C=C1CC(N1CC1)C1C2CCC2(C)C(O)CCC12 (configuration not stated),?,i,i,?,i,?
SMILES,KB-3-1 cytotox,HT1080NT lethal,HT1080 IDH1KD tx,KB-V1 MDR tox,MCF10A rerep,SW480 rereplic
ClC=C(Cl)Cl,nt,nt,nt,nt,i,i
COc1ccc(-n2cnc3cc(C(=O)N4CCC5(CC4)OCCO5)ccc32)cc1,15µM,?,16µM,?,?,?
CCOC(=O)[C@]12Cc3cc(OC)ccc3[C@H]1N(Cc1ccccc1)C(=O)c1ccccc12,?,i,i,?,i,i
O=C(c1ccc(CS(=O)(=O)c2ccccc2)o1)N1CCC2(CC1)OCCO2,i,i,i,13µM,i,i
COc1cccc(C(C(=O)NCc2ccco2)N(Cc2ccco2)C(=O)Cn2nnc3ccccc32)c1 (configuration not stated),i,i,i,i,?,i
O=c1[nH]c(O)c(C=NCCc2ccccc2)c(=O)[nH]1,i,i,i,?,i,i
CCC(=O)Nc1ccc(Cl)c(Cl)c1,i,i,i,i,i,i
CC(C)C[C@H]1C(=O)N2CCC[C@H]2[C@]2(O)O[C@](NC(=O)[C@@H]3C=C4c5cccc6[nH]c(Br)c(c56)CC4N(C)C3)(C(C)C)C(=O)N12 (some centres not stated),i,i,?,?,?,?
c1ccc(CCN2CCCCC2)cc1,i,nt,nt,i,nt,nt
C[C@]12CCC(=O)C=C1C=CC1C2CC[C@@]2(C)C1CC[C@@H]2O (some centres not stated),?,i,i,3.7µM,i,i
Cc1nc2cc(-c3cccc(F)c3)nn2c(C)c1CCC(=O)N1CCC2(CC1)OCCO2,i,i,i,?,i,i
CCOC(=O)c1c(-n2c(C)cc(C=C3C(=O)NC(=S)NC3=O)c2C)sc2c1CCCC2,?,?,?,i,18µM,?
CCOc1ccc(N(CC)S(=O)(=O)c2ccc3c(c2)oc(=O)n3C)cc1,?,i,i,?,?,i
COc1cc2nc(CN3CC=C(c4ccccc4)CC3)[nH]c(=O)c2cc1OC,7.3µM,i,i,?,2.9µM,?
CC(C)N(C(=O)CSc1nnc(-c2cc3ccccc3cc2O)n1Cc1ccco1)C(C)C,15µM,?,?,3.3µM,i,i
CN1CCN(c2ccc([N+](=O)[O-])c(NCc3ccco3)c2)CC1,i,i,i,12µM,?,i
CCC1(O)C(=O)OCc2c1cc1n(c2=O)Cc2cc3cc(O)ccc3nc2-1 (configuration not stated),?,0.73µM,0.65µM,?,?,?
O=C(c1cc(C(=O)NCc2ccccc2)c(=O)n(Cc2ccccc2)c1)c1cc(Br)ccc1O,?,i,?,2.3µM,i,?
O=C(CCl)Nc1sccc1C(=O)c1ccccc1,i,10µM,?,?,?,?
O=c1[nH]c(=S)n(-c2ccc(Cl)cc2)c(O)c1C=Nc1ccc(N2CCOCC2)cc1,i,i,i,i,i,i
Cc1cc(C)c(Cn2c(C(=O)O)c(C=O)c3ccccc32)c(C)c1,i,i,i,?,6.5µM,?
Oc1c(Br)cc(Br)cc1Oc1ccc(Br)cc1Br,nt,nt,nt,nt,5.8µM,i
CCCCn1c(N)c(N(CC(C)C)C(=O)c2cc(Br)c(Br)s2)c(=O)[nH]c1=O,?,i,i,i,?,i

# From PubChem
